Results from PubChem BioAssay.
Values joined by “and” are separate entries in the source; they are usually repeats but may differ in a detail not shown here. Identical values can stand only once. For some of these results: Measured potencies and affinities stand elsewhere. More than one record can exist for a structure, and the calls need not agree. Active and inactive are the calls of the source. Unless noted, the rule behind the calls is not given here.

Tests used:
[1] = antimalarial activity against Dd2 strain (AID 2302;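 active = growth inhibition above 50% at the single 2 µM test dose, taken to imply half-maximal potency below 2 µM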;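 note: 0% = DMSO untreated growth and 100% = chloroquine plus artemisinin killed control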); conditions: P. falciparum Dd2 in RBCs, LDH growth readout, 72 h; at 2 µM; stronger effect = higher value
[2] = HepG2 cytotoxicity, primary screen, cytotoxicity control for P. falciparum antimalarial project, cell-based, ATP luminescence (AID 2303;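 active = inhibition above 50%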;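 note: 0% = DMSO wells and 100% = digitonin-killed cells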); conditions: HepG2 viability, 24-48 h, at 10 µM, stronger effect = higher value
[3] = molecular target: L-lactate dehydrogenase (Plasmodium falciparum (isolate CDC / Honduras)) (UniProt Q27743); experiment: PfLDH activity inhibition – cell lysate, 3D7 strain, counter-screen for P. falciparum growth inhibition project (AID 2304);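 note: 0% = vehicle and 100% = reference inhibitor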; conditions: P. falciparum 3D7 crude extract, LDH APAD/NBT absorbance; at 2 µM; stronger effect = higher value
Chain of L-lactate dehydrogenase (Plasmodium falciparum (isolate CDC / Honduras)) (Q27743 whole entry, looked up): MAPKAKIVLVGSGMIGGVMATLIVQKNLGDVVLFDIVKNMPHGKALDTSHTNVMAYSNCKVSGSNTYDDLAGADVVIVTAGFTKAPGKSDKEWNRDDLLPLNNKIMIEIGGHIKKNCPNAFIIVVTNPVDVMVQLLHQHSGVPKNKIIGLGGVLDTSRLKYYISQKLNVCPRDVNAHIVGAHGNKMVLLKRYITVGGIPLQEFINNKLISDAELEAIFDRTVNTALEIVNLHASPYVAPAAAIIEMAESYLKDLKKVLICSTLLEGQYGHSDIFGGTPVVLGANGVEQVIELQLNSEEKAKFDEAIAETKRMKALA

[4] = inhibition of 3D7 malaria parasite growth – strain 3D7 (AID 2306);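 note: 0% = DMSO wells and 100% = chloroquine plus artemisinin control wells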; conditions: P. falciparum 3D7 erythrocytic growth, LDH absorbance, 72 h; at 2 µM; stronger effect = higher value
[5] = molecular target: Calcium-dependent protein kinase 1 (Plasmodium falciparum (isolate 3D7)) (UniProt P62344); experiment: PfCDPK1 kinase inhibitors, biochemical, TCAMS library (AID 1159585; cut-off not given, nearly all actives have IC50 up to about 0.98 µM;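 note: inhibitors leave more ATP so luminescence rises with inhibition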); conditions: recombinant PfCDPK1, Kinase-Glo ATP depletion luminescence
Chain of Calcium-dependent protein kinase 1 (Plasmodium falciparum (isolate 3D7)) (P62344 whole entry, looked up): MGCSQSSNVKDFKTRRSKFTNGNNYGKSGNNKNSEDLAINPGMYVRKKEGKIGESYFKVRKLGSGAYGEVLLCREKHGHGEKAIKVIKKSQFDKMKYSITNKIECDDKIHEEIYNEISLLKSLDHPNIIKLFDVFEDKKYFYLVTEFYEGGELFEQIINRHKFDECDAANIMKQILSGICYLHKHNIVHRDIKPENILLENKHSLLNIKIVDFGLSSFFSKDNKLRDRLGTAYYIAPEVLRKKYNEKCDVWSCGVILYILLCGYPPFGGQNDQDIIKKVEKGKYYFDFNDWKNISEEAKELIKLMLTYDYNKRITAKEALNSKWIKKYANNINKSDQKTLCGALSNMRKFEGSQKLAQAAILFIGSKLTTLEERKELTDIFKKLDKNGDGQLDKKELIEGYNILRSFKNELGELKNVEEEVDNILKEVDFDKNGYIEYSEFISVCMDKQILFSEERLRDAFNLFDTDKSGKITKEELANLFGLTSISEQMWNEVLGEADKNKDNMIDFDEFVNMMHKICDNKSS

[6] = molecular target: Plasmodium falciparum protein kinase 6 (PK6, PF3D7_1337100) (UniProt Q8IDW1); experiment: PfPK6 kinase inhibitors, biochemical, TCAMS library (AID 1159586); conditions: recombinant PfPK6, Kinase-Glo ATP depletion luminescence
Chain of Plasmodium falciparum protein kinase 6 (PK6, PF3D7_1337100) (Q8IDW1 1-305): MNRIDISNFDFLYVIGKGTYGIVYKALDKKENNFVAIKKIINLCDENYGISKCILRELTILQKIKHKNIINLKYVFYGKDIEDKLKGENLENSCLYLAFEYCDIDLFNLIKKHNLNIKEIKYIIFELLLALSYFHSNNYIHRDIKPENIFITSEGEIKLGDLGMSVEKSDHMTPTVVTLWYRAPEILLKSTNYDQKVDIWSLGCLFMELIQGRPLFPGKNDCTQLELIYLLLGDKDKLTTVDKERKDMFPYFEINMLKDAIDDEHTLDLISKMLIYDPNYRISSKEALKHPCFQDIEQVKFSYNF

[7] = molecular target: Protein kinase 7 (PK7), Plasmodium falciparum 3D7 (PF3D7_0213400) (UniProt Q7YTF7); experiment: inhibition of Plasmodium PK7 catalytic activity – biochemical, TCAMS antimalarial set, Kinase-Glo luminescence (AID 1159587); conditions: recombinant PfPK7, Kinase-Glo ATP depletion luminescence
Chain of Protein kinase 7 (PK7), Plasmodium falciparum 3D7 (PF3D7_0213400) (Q7YTF7 1-343): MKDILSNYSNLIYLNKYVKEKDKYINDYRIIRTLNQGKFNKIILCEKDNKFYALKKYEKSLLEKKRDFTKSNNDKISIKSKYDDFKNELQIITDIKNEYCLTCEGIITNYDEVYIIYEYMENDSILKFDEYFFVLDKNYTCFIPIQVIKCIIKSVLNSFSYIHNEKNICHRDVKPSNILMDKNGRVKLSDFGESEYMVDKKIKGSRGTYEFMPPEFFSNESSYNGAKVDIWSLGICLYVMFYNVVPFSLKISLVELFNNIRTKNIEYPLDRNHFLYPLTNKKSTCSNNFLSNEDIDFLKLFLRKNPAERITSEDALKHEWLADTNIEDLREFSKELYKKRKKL

[8] = molecular target: Calcium-dependent protein kinase 4 (Plasmodium falciparum (isolate 3D7)) (UniProt Q8IBS5); experiment: PfCDPK4 kinase inhibitors, biochemical, TCAMS library (AID 1159588; cut-off not given, nearly all actives have IC50 up to about 0.91 µM); conditions: recombinant PfCDPK4, Kinase-Glo ATP depletion luminescence
Chain of Calcium-dependent protein kinase 4 (Plasmodium falciparum (isolate 3D7)) (Q8IBS5 whole entry, looked up): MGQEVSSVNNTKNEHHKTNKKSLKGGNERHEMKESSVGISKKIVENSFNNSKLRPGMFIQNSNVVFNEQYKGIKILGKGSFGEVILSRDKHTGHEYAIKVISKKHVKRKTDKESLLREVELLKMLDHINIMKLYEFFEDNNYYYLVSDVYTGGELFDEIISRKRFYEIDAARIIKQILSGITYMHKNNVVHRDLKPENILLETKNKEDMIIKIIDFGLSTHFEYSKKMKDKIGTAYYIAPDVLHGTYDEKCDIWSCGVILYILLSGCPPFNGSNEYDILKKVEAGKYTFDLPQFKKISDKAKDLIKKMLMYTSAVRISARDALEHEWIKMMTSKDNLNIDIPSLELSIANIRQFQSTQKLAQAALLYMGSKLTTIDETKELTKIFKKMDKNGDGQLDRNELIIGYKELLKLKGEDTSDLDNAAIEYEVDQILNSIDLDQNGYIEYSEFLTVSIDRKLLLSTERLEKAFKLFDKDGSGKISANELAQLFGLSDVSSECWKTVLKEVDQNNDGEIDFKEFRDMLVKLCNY

Compound	growth inhibition [1]	inhibition [2]	inhibition [3]	growth inhibition [4]	outcome [5]	outcome [6]	outcome [7]	outcome [8]
Oc1ccc(Cl)cc1CN1CCC(CCOC(c2ccccc2)c2ccccc2)CC1	99% (active)	14% (inactive)	4% (inactive)	98% (active)	inactive	inactive	inactive	inactive
CC(Cc1ccc(NC(=O)CCCc2ccccc2)cc1)NCCc1cccc(Cl)c1 (stereo unspecified)	3% (inactive)	12% (inactive)	-5% (inactive)	94% (active)	inactive	inactive	inactive	inactive
CC(C)(C)c1cc(/C=C/C(=O)NC2CCC(CN3CCC(c4c[nH]c5ccccc45)CC3)CC2)cc(C(C)(C)C)c1O (stereo unspecified)	100% (active)	98% (active) and 99% (active)	-3% (inactive) and -5% (inactive)	101% (active) and 102% (active)	inactive	inactive	inactive	inactive
CCOC(=O)c1c(C)n(C2CCCCCC2)c2cc(Br)c(O)cc12	45% (inactive)	-1% (inactive)	-1% (inactive)	87% (active)	inactive	inactive	inactive	inactive
CC(C)CNCc1cccc(-c2ccccc2CN(C(=O)Nc2ccccc2)C2CCN(Cc3ccccc3)CC2)c1	68% (active)	36% (inactive)	-2% (inactive)	100% (active)	inactive	inactive	inactive	inactive
O=C(C=Cc1ccc(Br)cc1)NC1CCC(CN2CCC(c3c[nH]c4ccccc34)CC2)CC1 (stereo unspecified)	98% (active)	71% (active)	-3% (inactive)	101% (active)	inactive	inactive	inactive	inactive
O=C(C=Cc1ccc(F)c(Br)c1)N1CCC(CN2CCC(c3c[nH]c4ccccc34)CC2)CC1	9% (inactive)	39% (inactive)	-3% (inactive)	100% (active)	inactive	inactive	inactive	inactive
CC(Cc1ccc(SC(C)C)cc1)NCC(O)c1cccc(Cl)c1 (stereo unspecified)	97% (active)	5% (inactive)	-3% (inactive)	99% (active)	inactive	inactive	inactive	inactive
CN1CC=C(c2c[nH]c3ccc(OCc4ccccc4)cc23)CC1	97% (active)	-2% (inactive)	-2% (inactive)	95% (active)	inactive	inactive	inactive	inactive
CC[C@H]1CN2CC[C@H]1C[C@@H]2[C@@H](OC(=O)c1ccc(Cl)cc1)c1ccnc2ccc(OC)cc12	-3% (inactive)	-18% (inactive)	-1% (inactive)	89% (active)	inactive	inactive	inactive	inactive
CC[C@H]1CN2CC[C@@H]1C[C@H]2[C@H](O)c1cc(-c2c(C)noc2C)nc2ccc(OC)cc12	98% (active)	4% (inactive)	-1% (inactive)	100% (active)	inactive	inactive	inactive	inactive
S=C(Nc1ccccc1Cl)NC1CCC(CN2CCC(c3c[nH]c4ccccc34)CC2)CC1 (stereo unspecified)	12% (inactive)	31% (inactive)	8% (inactive)	90% (active)	inactive	inactive	inactive	inactive
O=C(/C=C/c1ccccc1Cl)NC1CCC(CN2[C@@H]3CC[C@H]2CC(c2c[nH]c4ccccc24)C3)CC1 (stereo partly specified)	98% (active)	56% (active)	3% (inactive)	102% (active)	inactive	inactive	inactive	inactive
Cc1csc(-c2ccc3[nH]cc(C4=CCN(C)CC4)c3c2)n1	78% (active)	10% (inactive)	-3% (inactive)	93% (active)	inactive	inactive	inactive	inactive
COc1cccc(C2(NC[C@@H](O)[C@H](Cc3ccccc3)NC(=O)c3ccccc3)CCCCC2)c1	67% (active)	14% (inactive)	-2% (inactive)	97% (active)	inactive	inactive	inactive	inactive
CCCCn1c(C)c(C(=O)OCC)c2cc(OC(C)=O)c(Br)cc21	79% (active)	-8% (inactive)	-1% (inactive)	98% (active)	inactive	inactive	inactive	inactive
Cc1cc(N)nc2ccc(CNCCc3ccccc3Br)cc12	77% (active)	28% (inactive)	7% (inactive)	102% (active)	inactive	inactive	inactive	inactive
COc1ccc(CC(C)NCC(O)c2cccc(C(F)(F)F)c2)cc1 (stereo unspecified)	94% (active)	-7% (inactive)	3% (inactive)	98% (active)	inactive	inactive	inactive	inactive
Cn1nc(C(F)(F)F)cc1-c1ccc(C(=O)NC2CCC(CN3CCC(c4c[nH]c5ccccc45)CC3)CC2)s1 (stereo unspecified)	97% (active)	45% (inactive)	-1% (inactive)	101% (active)	inactive	inactive	inactive	inactive
Cc1nc(C)c(-c2ccc(Oc3ccc(OC(F)(F)F)cc3)cc2)c(OC(=O)N(CCNC(C)C)C(C)C)c1Br	97% (active)	35% (inactive)	-2% (inactive)	98% (active)	inactive	inactive	inactive	inactive
COC(C(=O)OCCC1CCCN1C)(c1ccccc1)C1CCCCC1 (stereo unspecified)	5% (inactive)	3% (inactive)	4% (inactive)	100% (active)	inactive	inactive	inactive	inactive
O=C(/C=C/c1cccs1)NC1CCC(CN2CCC(c3c[nH]c4ccccc34)CC2)CC1 (stereo unspecified)	29% (inactive)	33% (inactive)	-1% (inactive)	82% (active)	inactive	inactive	inactive	inactive
C=C[C@H]1CN2CC[C@H]1C[C@H]2[C@H](O)c1cc(/C=C/c2ccc(F)cc2)nc2ccc(OC)cc12	99% (active)	25% (inactive)	4% (inactive)	99% (active)	inactive	inactive	inactive	inactive
CC[C@H]1CN2CC[C@H]1C[C@H]2[C@H](O)c1cc(-c2cccc(F)c2)nc2ccc(OC)cc12	97% (active)	34% (inactive)	5% (inactive)	99% (active)	inactive	inactive	inactive	inactive

Compound	growth inhibition [1]	inhibition [2]	inhibition [3]	growth inhibition [4]	outcome [5]	outcome [6]	outcome [7]	outcome [8]
O=C(NC1CCC(CN2CCC(c3c[nH]c4ccccc34)CC2)CC1)c1csc(-c2ccc(C(F)(F)F)cc2Cl)n1 (stereo unspecified)	75% (active)	32% (inactive)	-3% (inactive)	99% (active)	inactive	inactive	inactive	inactive
O=C(/C=C/c1ccc(Cl)c(Cl)c1)NC1CCC(N2CCC(c3c[nH]c4ccc(O)cc34)CC2)CC1 (stereo unspecified)	16% (inactive)	10% (inactive)	-9% (inactive)	97% (active)	inactive	inactive	inactive	inactive
COc1ccc(CCNCc2ccc3nc(N)cc(C)c3c2)cc1	86% (active)	23% (inactive)	-5% (inactive)	100% (active)	inactive	inactive	inactive	inactive
COc1ccc(OC)c([C@H](O)[C@@H](C)NCc2cc(Cl)ccc2O)c1	99% (active)	11% (inactive)	4% (inactive)	97% (active)	inactive	inactive	inactive	inactive
CCCCCCCSc1ccc(CC(C)NCC(O)c2cccc(Cl)c2)cc1 (stereo unspecified)	99% (active)	94% (active)	-3% (inactive)	100% (active)	inactive	inactive	inactive	inactive
CCCCCCCN1[C@@H]2CC[C@H]1CC(CCOc1ccnc3ccc(OC)cc13)C2 (stereo partly specified)	88% (active)	23% (inactive)	-1% (inactive)	98% (active)	inactive	inactive	inactive	inactive
CC1CN=C(Nc2ncc(Cl)cc2Cl)N1 (stereo unspecified)	3% (inactive)	2% (inactive)	7% (inactive)	99% (active)	inactive	inactive	inactive	inactive
Cc1ccc2[nH]cc(C3CCN(CC4CCC(NC(=O)/C=C/c5ccc(Cl)c(Cl)c5)CC4)CC3)c2c1 (stereo unspecified)	46% (inactive) and 86% (active)	29% (inactive) and 37% (inactive)	-10% (inactive) and 0% (inactive)	101% (active) and 94% (active)	inactive	inactive	inactive	inactive
O=C(NC1CCC(CN2CCC(c3c[nH]c4ccccc34)CC2)CC1)c1[nH]c(=O)[nH]c(=O)c1F (stereo unspecified)	59% (active)	5% (inactive)	-2% (inactive)	99% (active)	inactive	inactive	inactive	inactive
Cc1ccc2c(C3=CCN(CCCCC4(C)C(=O)Nc5c(F)cccc54)CC3)c(C)[nH]c2c1 (stereo unspecified)	89% (active)	5% (inactive)	-4% (inactive)	95% (active)	inactive	inactive	inactive	inactive
CC[C@H]1CN2CCc3cc(OC)c(OC)cc3[C@@H]2C[C@@H]1C[C@H]1NCCc2c1cc(OC)c(O)c2Cl	101% (active)	51% (active)	2% (inactive)	100% (active)	inactive	inactive	inactive	inactive
COC(=O)c1ccc(CC(C)NCC(O)c2ccccc2Cl)cc1 (stereo unspecified)	55% (active)	1% (inactive)	1% (inactive)	94% (active)	inactive	inactive	inactive	inactive
O=C1NCN(c2ccc(O)cc2)C12CCN(CCCC(c1ccc(F)cc1)c1ccc(F)cc1)CC2	34% (inactive)	20% (inactive)	2% (inactive)	94% (active)	inactive	inactive	inactive	inactive
CN1CC=C(c2csc3ccc(NC(=O)Nc4ccc(-c5ccncc5)c(Cl)c4)cc23)CC1	101% (active)	10% (inactive)	6% (inactive)	102% (active)	inactive	inactive	inactive	inactive
C=Cc1cc(OC)c2c(c1)c(=O)oc1c2cc(OC)c2c(O)ccc([C@H]3O[C@H]([C@@H](C)O)[C@H](O)[C@H]3O)c21	41% (inactive)	33% (inactive)	0% (inactive)	95% (active)	inactive	inactive	inactive	inactive
CC(Cc1ccc(SC(C)(C)C)cc1)NCC(O)c1cccc(Cl)c1 (stereo unspecified)	99% (active)	14% (inactive)	-7% (inactive)	99% (active)	inactive	inactive	inactive	inactive
O=C(Nc1ccccc1Cl)NC1CCC(CN2CCC(c3c[nH]c4ccccc34)CC2)CC1 (stereo unspecified)	31% (inactive) and 34% (inactive)	32% (inactive) and 37% (inactive)	0% (inactive) and -2% (inactive)	98% (active) and 101% (active)	inactive	inactive	inactive	inactive
COc1cc(NCCCNC(=O)c2cn(Cc3ccccc3)c3ccccc23)nc2ccccc12	66% (active)	13% (inactive)	0% (inactive)	101% (active)	inactive	inactive	inactive	inactive
COCCNCc1cccc(-c2cccc(CN(C(=O)Nc3ccccc3)C3CCN(Cc4ccccc4)CC3)c2)c1	65% (active)	28% (inactive)	-1% (inactive)	100% (active)	inactive	inactive	inactive	inactive
COC(=O)CN(C(=O)/C=C/c1ccc(Cl)c(Cl)c1)C1CCC(CN2CCC(c3c[nH]c4ccccc34)CC2)CC1 (stereo unspecified)	69% (active)	31% (inactive)	-1% (inactive)	100% (active)	inactive	inactive	inactive	inactive
CC(C)CCNC(=O)c1cc(C(=O)c2cc(F)ccc2O)cn(CCC(C)C)c1=O	45% (inactive)	14% (inactive)	-1% (inactive)	100% (active)	inactive	inactive	inactive	inactive
CCCCCCCc1cc(O)c2c(c1)OC(C)(C)c1ccncc1-2	52% (active)	-7% (inactive)	0% (inactive)	95% (active)	inactive	inactive	inactive	inactive
CC(=O)Nc1ccc(CN2CCC(N(C)c3cc(NC(=O)c4cccs4)ccn3)CC2)cc1	43% (inactive)	-1% (inactive)	2% (inactive)	101% (active)	inactive	inactive	inactive	inactive
